From PubChem BioAssay (NCATS)
Inconclusive results are not listed. The source made the active and inactive calls. Unless noted, the call rests on the fitted dose curve; in most records, active means well fitted curve in the direction sought with a large enough effect; inconclusive means small, poorly fitted or top-dose-only effect, or another doubt; inactive means no such curve, though single readings can be large; an effect the other way counts as inactive or inconclusive.

How the values were obtained:
[1] = biological target: Glutaminase kidney isoform, mitochondrial (Homo sapiens) (UniProt O94925); assay: qHTS for Inhibitors of Glutaminase (GLS): LOPAC Validation (AID 624146); further: potency means the concentration at half of the fitted maximal effect; nearly all actives have a fitted effect of over 60% in size
In short: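 Read-out is an Amplex red fluorescence increase coupled through glutamate oxidase and HRP, measured before and after 30 min room-temperature incubation. hKGA is in 45 mM KH2PO4 (pH 8.2) with 0.02% Tween-20; glutamine added as 1mM solution.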

[2] = qHTS of Nrf2 Activators: LOPAC Validation (AID 624149)
In short: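 Luminescence read-out of ARE-luciferase activation: AREc32_Fluc cells treated with compounds for 24 hr at 37 deg C, then lysed with Steady-Glo for 30 min at room temperature before reading.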

[3] = qHTS for compounds that reverse cellular toxicity of Amyloid beta (A-beta) peptide in yeast: LOPAC Validation Assay (AID 720559)
In short: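 Here, A-beta-toxic yeast grow with test compounds at 30 C for 48 hr before optical density at 600 nm is recorded; data are normalized against DMSO and the FeCl3-clioquinol control.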

[4] = qHTS for Activators of Parkin Expression: LOPAC Validation Assay (NLuc Reporter) (AID 720572)
In short: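 Parkin promoter-driven FLuc/NLuc neuronal reporter cells; 24 h plating, 7-pt dose response, 24 h at 37 C/5% CO2; FLuc then NanoLuc reagent, 10 min each, luminescence; DMSO/positive control normalized.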

[5] = qHTS for Activators of Parkin Expression: LOPAC Validation Assay (FLuc Reporter) (AID 720573)
In short: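 Readout is FLuc luminescence from neuronal reporter cells (Parkin promoter, FLuc plus NLuc) after 24 h compound exposure in dose response. Values normalized to neutral DMSO and positive-control compounds.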

[6] = biological target: T1, Hexokinase-4 (Homo sapiens) + Glucokinase regulatory protein (Homo sapiens) (UniProt P35557+Q14397); assay: qHTS assay for inhibitors of recombinant human GCK-GKRP interaction: Diaphorase-coupled assay (AID 743205)
In short: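 Signal derives from resorufin generated by diaphorase, linked to GCK turnover of glucose (5 mM) and ATP (0.4 mM). Enzyme complex was added after a 20-minute compound preincubation and monitored for 30 minutes.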

[7] = biological target: T1, Hexokinase-4 (Homo sapiens) + Glucokinase regulatory protein (Homo sapiens); assay: qHTS assay for inhibitors of recombinant human GCK-GKRP interaction: ADP-Glo assay (AID 743206)
In short: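 GST-GCK and FLAG-GKRP (15 nM each in the dispensed mix, with 2 uM S6P) react with 0.4 mM ATP and 5 mM glucose (final) in Hepes pH 7.6 for 60 min at room temperature. ADP is measured by ADP-Glo luminescence.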

[8] = biological target: T1, Hexokinase-4 (Homo sapiens) + Glucokinase regulatory protein (Homo sapiens); assay: qHTS assay for inhibitors of recombinant human GCK-GKRP interaction: HTRF assay (AID 743207)
In short: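 Titration screening format: recombinant GST-GCK and FLAG-GKRP at 5 nM, S6P at 2 uM, labelled anti-tag antibodies, 60 min at RT, dual-wavelength HTRF readout.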

[9] = Natriuretic polypeptide receptor (hNpr1) antagonism - Pilot counterscreen GloSensor control cell line (AID 1347045; calls by dose curve)
In short: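 Luminescence was read before and 20 min after adding 50 uM SNP, which stimulates soluble guanylyl cyclase. The HEK293 cells expressing the GloSensor cGMP sensor had been preloaded with 2% reagent for 2 h and treated with compound.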

[10] = biological target: Atrial natriuretic peptide receptor 1 (Homo sapiens) (UniProt P16066); assay: Natriuretic polypeptide receptor (hNpr1) antagonism - Pilot screen (AID 1347049; calls by dose curve;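 further: agonist-evoked cGMP luminescence read 20 min after hNppA addition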)
In short: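 Readout is cGMP-driven firefly luciferase luminescence in HEK293 cells carrying hNpr1 and a PDE5-domain GloSensor, read before and 20 min after 0.1 nM hNppA stimulation. Cells had 2% substrate reagent for 2 h and test compound for 30 min.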

[11] = biological target: Atrial natriuretic peptide receptor 2 (Homo sapiens) (UniProt P20594); assay: Natriuretic polypeptide receptor (hNpr2) antagonism - Pilot subtype selectivity assay (AID 1347050; calls by dose curve)
In short: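 Pilot selectivity screen against hNpr2: HEK293 cGMP-sensor cells are treated with LOPAC1280 compounds, then with hNppC peptide at 1 nM final. The cGMP-driven luminescence change over 20 min at room temperature is the read-out.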

[12] = biological target: T2, Tyrosine-protein phosphatase non-receptor type substrate 1 (Homo sapiens) + Leukocyte surface antigen CD47 (Homo sapiens) (UniProt P78324+Q08722); assay: CD47-SIRPalpha protein protein interaction - LANCE assay qHTS validation (AID 1347057; active means well fitted curve in the direction sought with a large enough effect in the signal ratio, with a control signal flat, not every such curve was filed as active; the % refers to the signal ratio)
In short: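 First, His-tagged CD47 and Eu-labelled anti-His antibody met the compound for 30 min; next, site-specifically biotinylated SIRPalpha was added for 30 min; finally streptavidin-APC was added before reading the TR-FRET ratio.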

[13] = biological target: T2, Tyrosine-protein phosphatase non-receptor type substrate 1 (Homo sapiens) + Leukocyte surface antigen CD47 (Homo sapiens); assay: CD47-SIRPalpha protein protein interaction - HTRF assay qHTS validation (AID 1347058; active means well fitted curve in the direction sought with a large enough effect in the signal ratio, not every such curve was filed as active; the % refers to the signal ratio;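 further: recombinant soluble extracellular CD47 with His tag and biotinylated SIRPalpha domains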)
In short: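 TR-FRET read (Ch1/Ch2 ratio) of soluble extracellular CD47 and Avi-biotinylated SIRPalpha domains in PBS pH 7.4 with 0.05% IGEPAL; 7-point compound titration. Sequential 30 min room-temperature steps; non-biotinylated SIRPalpha as control inhibitor.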

[14] = biological target: T2, Tyrosine-protein phosphatase non-receptor type substrate 1 (Homo sapiens) + Leukocyte surface antigen CD47 (Homo sapiens); assay: CD47-SIRPalpha protein protein interaction - Alpha assay qHTS validation (AID 1347059);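 further: bead proximity luminescence from CD47 binding SIRPalpha after compound preincubation with SIRPalpha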
In short: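 Binding is measured by AlphaScreen proximity: Ni-NTA acceptor beads capture His-CD47, streptavidin donor beads capture biotin-SIRPalpha. Each of three additions (SIRPalpha with compound, CD47, beads) incubates 30 min at room temperature protected from light.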

[15] = biological target: Parathyroid hormone/parathyroid hormone-related peptide receptor (Homo sapiens) (UniProt Q03431); assay: qHTS for PTHR1 Agonists: Optimization Screen against the NCGC LOPAC library (AID 1347079);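 further: GloSensor cAMP luminescence in HEK-293 GP2 cells expressing human PTHR1 with IBMX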
In short: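 Agonist readout: GloSensor cAMP luminescence, read after 15 min at room temperature. HEK-293-derived GP2 line carries PTHR1; compounds tested as a titration for 1 hr at 37C in presence of IBMX. M-PTH (1-15) served as control.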

[16] = biological target: N-terminal Xaa-Pro-Lys N-methyltransferase 1 (Homo sapiens) (UniProt Q9BV86); assay: qHTS Assay for Inhibitors of N-terminal methyltransferase 1 (NTMT1): LOPAC validation of the NTMT1 SAHH-coupled ThioGlo3 Assay (AID 1347143);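 further: SAH from peptide methylation measured as thiol fluorescence via SAHH coupling and ThioGlo3; potency means the concentration at half of the fitted maximal effect; nearly all actives have a fitted effect of over 70% in size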
In short: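 Inhibition of NTMT1 methylation of peptide SPKRIA is followed by converting SAH with SAHH and labelling the released thiol with ThioGlo3. Plates are read at 340/450nm before and 30 min after reagent addition, both at room temperature.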

[17] = qHTS to identify inhibitors of the type 1 interferon - major histocompatibility complex class I in skeletal muscle: primary screen against the NCATS LOPAC collection (AID 1347405);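 further: lytic HiBiT luminescence reporting HLA-B protein level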
In short: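 Luminescence from HiBiT fused to endogenous HLA-B in CRISPR-engineered human myoblasts served as the read-out. Cells received 4.0 ng/ml IFN-beta plus compound (seven concentrations, 1:4.3 steps, highest 46 uM final) for 24 hrs before lytic detection.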

[18] = qHTS for inhibitors of adenylyl cyclases using a fission yeast platform: a pilot screen against the NCATS LOPAC library (AID 1347410)
In short: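 Inhibition of GNAS-stimulated AC9 activity in S. pombe was inferred from derepression of a PKA-repressed fbp1-GFP reporter, measured as cytometric fluorescence after 18 h at 30C with compounds at up to 57 µM.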

[19] = biological target: Single-stranded DNA cytosine deaminase (Homo sapiens) (UniProt Q9GZX7); assay: Validation qHTS assay for inhibitors of Activation Induced Cytidine Deaminase (AID): AID signal (AID 1347429)
In short: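 Fluorescence at 540 nm excitation and 590 nm emission reports ssDNA cytosine deamination by AID, with UDG in the same well. Compound-treated reactions ran 4 hr at room temperature with DJC20/DJC23 substrate, followed by 30 min NaOH treatment.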

[20] = biological target: Calcium and integrin-binding protein 1 (Homo sapiens) (UniProt Q99828); assay: Validation qHTS for Identification of Calcium Integrin Binding protein 1 (CIB1) Competitor (AID 1508618)
In short: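 Displacement of FITC-alphaIIb peptide (100 nM) from CIB1-GST (1 uM) is monitored by polarization in quantitative HTS format; buffer carries 5 mM CaCl2 and 125 mM NaCl at pH 7.4, incubations are at room temperature.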

[21] = Primary qHTS for small molecule stabilizers of the endoplasmic reticulum resident proteome: Secreted ER Calcium Modulated Protein (SERCaMP) assay (AID 1508630)
In short: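 GLuc-SERCaMP-expressing SH-SY5Y cells, pretreated 16 h with compound, are challenged with thapsigargin to empty ER calcium stores; after 4 h, coelenterazine is added directly to the medium and luminescence is imaged.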

[22] = biological target: Papain (Carica papaya) (UniProt P00784); assay: Primary qHTS assay for inhibitors of the protease papain (AID 1645873);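 further: papain turnover of Z-FR-AMC read as the AMC fluorescence gain over 10 min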
[23] = biological target: Catechol O-methyltransferase (Homo sapiens) (UniProt P21964); assay: Confirmatory Screen for Target Class Profiling of Small Molecule Inhibitors of Methyltransferases (AID 1745852); conditions: MTase-Glo luminescence, SAH detection, recombinant enzyme; measured here: COMT max response; stronger effect = lower value
[24] = biological target: Guanidinoacetate N-methyltransferase (Homo sapiens) (UniProt Q14353); assay: as above; conditions: activity change, negative = inhibition: at 57.3 µM (top of the series) unless noted
[25] = biological target: Nicotinamide N-methyltransferase (Homo sapiens) (UniProt P40261); assay: as above; conditions: MTase-Glo luminescence, SAH detection, recombinant enzyme; measured here: NNMT max response; stronger effect = lower value
[26] = biological target: Phenylethanolamine N-methyltransferase (Homo sapiens) (UniProt P11086); assay: as above; conditions: MTase-Glo luminescence, SAH detection, recombinant enzyme; measured here: PNMT max response; stronger effect = lower value
[27] = biological target: Metallo-beta-lactamase type 2 (Klebsiella pneumoniae) (UniProt C7C422); assay: qHTS to identify inhibitors of the New Delhi Metallo-beta-lactamase (NDM): assay validation screen against the NCATS LOPAC Collection (AID 1794843);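 further: nitrocefin turnover by NDM-1 measured as 485 nm absorbance at plateau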
In short: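 Enzyme 2 nM final, 50 mM HEPES pH 7.0, 1 uM ZnSO4, 0.01% Tween20; cpds in DMSO, preincub w/ enzyme; + nitrocefin (50 uM stock); A485 at plateau; no-enzyme column as blank.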

[28] = biological target: Glutathione peroxidase 1 (Homo sapiens) (UniProt P07203); assay: Primary qHTS Assay for Inhibitors of Recombinant Selenoprotein Glutathione Peroxidase 1 (GPX1) (AID 1845191); further: nearly all actives have a fitted effect of over 65% in size
In short: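 10 nM GPX1 + cpd, 30 min RT; start w/ 1 mM GSH, 0.5 mM cumene hydroperoxide, 0.5 mM NADPH, 100 nM GR, 0.01% BSA; buffer 50 mM Tris-HCl pH 7.5, 2 mM EDTA, 150 mM NaCl; Fl 340/450, 0 & 15 min.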

[29] = biological target: Phospholipid hydroperoxide glutathione peroxidase GPX4 (Homo sapiens) (UniProt P36969); assay: Primary qHTS Assay for Inhibitors of Recombinant Selenoprotein Glutathione Peroxidase 4 (GPX4) (AID 1845192); conditions: outcome: dose series up to 50 µM unless noted; further: nearly all actives have a fitted effect of over 65% in size
In short: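 NADPH consumption, followed by fluorescence at 340/450 nm between 0 and 15 min, reports GPX4 activity via coupled glutathione reductase (100 nM). Enzyme 200 nM was pre-exposed to compound 30 min; 0.5 mM cumene hydroperoxide and 1 mM GSH served as substrates.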

T2 sequence (P78324 whole entry, looked up): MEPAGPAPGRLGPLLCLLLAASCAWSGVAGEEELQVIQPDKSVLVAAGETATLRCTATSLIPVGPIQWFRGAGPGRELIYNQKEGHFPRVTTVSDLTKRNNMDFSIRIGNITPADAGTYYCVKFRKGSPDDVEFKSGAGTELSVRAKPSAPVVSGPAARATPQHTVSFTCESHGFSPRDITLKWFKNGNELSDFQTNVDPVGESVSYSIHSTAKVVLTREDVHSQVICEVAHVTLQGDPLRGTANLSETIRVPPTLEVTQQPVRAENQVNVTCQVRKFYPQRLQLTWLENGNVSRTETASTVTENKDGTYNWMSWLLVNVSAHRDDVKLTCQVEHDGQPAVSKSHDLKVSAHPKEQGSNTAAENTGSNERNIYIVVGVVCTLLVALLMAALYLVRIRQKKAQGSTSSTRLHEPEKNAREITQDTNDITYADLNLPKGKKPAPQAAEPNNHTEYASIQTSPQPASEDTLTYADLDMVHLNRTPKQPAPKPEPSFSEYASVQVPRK
T2 sequence (Q08722 whole entry, looked up): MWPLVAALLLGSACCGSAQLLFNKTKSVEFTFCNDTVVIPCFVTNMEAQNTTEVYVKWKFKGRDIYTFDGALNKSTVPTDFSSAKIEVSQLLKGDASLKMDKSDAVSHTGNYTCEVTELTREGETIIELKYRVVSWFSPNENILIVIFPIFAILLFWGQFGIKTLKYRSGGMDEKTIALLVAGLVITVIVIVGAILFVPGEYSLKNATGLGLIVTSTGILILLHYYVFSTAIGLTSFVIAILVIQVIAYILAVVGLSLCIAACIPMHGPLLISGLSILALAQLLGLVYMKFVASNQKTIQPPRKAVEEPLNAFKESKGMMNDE
T1 sequence (P35557 whole entry, looked up): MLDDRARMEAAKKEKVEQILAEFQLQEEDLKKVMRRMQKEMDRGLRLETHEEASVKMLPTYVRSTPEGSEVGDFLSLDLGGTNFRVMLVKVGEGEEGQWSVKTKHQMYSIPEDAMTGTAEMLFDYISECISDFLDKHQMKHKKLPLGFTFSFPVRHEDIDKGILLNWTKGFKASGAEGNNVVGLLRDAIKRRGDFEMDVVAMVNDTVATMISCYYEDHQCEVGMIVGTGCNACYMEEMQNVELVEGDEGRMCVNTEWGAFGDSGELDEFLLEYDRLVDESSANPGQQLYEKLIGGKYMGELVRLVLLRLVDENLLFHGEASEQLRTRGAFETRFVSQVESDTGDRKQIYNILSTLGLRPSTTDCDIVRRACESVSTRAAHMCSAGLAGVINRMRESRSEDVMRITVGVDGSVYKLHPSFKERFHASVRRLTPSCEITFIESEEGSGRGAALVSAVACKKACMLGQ
T1 sequence (Q14397 whole entry, looked up): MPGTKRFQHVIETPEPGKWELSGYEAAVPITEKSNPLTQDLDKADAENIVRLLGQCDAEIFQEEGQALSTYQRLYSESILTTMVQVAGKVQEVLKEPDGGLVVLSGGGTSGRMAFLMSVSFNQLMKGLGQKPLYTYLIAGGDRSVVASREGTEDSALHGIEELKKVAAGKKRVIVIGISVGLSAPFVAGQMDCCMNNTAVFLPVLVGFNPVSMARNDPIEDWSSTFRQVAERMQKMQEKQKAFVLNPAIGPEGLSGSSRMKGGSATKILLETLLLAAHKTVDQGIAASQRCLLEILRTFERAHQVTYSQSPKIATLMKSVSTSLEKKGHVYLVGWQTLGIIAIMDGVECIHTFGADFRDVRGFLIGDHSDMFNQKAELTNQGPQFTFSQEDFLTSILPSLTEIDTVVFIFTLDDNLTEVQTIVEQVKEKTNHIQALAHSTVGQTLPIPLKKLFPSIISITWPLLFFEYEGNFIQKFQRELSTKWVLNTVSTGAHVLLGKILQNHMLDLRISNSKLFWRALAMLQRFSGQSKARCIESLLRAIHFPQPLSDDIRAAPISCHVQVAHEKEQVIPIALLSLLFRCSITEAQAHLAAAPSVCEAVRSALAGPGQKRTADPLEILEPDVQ
Chain of N-terminal Xaa-Pro-Lys N-methyltransferase 1 (Homo sapiens) (Q9BV86 whole entry, looked up): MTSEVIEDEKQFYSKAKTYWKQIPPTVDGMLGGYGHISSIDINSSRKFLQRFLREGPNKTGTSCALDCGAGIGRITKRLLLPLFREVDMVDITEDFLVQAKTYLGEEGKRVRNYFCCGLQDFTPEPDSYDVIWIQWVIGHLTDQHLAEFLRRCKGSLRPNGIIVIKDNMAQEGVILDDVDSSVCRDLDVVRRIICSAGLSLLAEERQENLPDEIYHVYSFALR
Chain of Calcium and integrin-binding protein 1 (Homo sapiens) (Q99828 whole entry, looked up): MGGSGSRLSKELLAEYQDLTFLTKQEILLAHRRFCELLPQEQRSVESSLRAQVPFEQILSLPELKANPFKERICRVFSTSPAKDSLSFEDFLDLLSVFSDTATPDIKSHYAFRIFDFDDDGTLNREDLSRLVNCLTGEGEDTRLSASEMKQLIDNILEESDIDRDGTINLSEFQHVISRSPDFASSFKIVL
Chain of Glutathione peroxidase 1 (Homo sapiens) (P07203 whole entry, looked up): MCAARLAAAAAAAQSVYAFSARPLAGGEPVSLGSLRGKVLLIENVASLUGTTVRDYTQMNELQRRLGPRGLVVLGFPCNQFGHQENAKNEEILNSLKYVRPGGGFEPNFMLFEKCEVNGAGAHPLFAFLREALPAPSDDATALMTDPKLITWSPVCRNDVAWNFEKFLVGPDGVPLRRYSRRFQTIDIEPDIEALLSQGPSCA
Chain of Phospholipid hydroperoxide glutathione peroxidase GPX4 (Homo sapiens) (P36969 whole entry, looked up): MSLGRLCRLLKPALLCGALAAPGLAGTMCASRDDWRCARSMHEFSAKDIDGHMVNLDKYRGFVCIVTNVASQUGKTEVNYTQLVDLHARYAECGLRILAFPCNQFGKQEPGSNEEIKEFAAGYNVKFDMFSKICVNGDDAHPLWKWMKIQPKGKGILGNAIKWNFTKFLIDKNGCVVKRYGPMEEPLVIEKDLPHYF
Chain of Single-stranded DNA cytosine deaminase (Homo sapiens) (Q9GZX7 whole entry, looked up): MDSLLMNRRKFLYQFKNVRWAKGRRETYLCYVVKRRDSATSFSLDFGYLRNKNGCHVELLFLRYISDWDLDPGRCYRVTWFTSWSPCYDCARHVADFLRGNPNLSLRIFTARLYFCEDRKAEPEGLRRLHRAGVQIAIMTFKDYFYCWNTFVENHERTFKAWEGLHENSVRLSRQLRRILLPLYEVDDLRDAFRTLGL
Chain of Atrial natriuretic peptide receptor 2 (Homo sapiens) (P20594 whole entry, looked up): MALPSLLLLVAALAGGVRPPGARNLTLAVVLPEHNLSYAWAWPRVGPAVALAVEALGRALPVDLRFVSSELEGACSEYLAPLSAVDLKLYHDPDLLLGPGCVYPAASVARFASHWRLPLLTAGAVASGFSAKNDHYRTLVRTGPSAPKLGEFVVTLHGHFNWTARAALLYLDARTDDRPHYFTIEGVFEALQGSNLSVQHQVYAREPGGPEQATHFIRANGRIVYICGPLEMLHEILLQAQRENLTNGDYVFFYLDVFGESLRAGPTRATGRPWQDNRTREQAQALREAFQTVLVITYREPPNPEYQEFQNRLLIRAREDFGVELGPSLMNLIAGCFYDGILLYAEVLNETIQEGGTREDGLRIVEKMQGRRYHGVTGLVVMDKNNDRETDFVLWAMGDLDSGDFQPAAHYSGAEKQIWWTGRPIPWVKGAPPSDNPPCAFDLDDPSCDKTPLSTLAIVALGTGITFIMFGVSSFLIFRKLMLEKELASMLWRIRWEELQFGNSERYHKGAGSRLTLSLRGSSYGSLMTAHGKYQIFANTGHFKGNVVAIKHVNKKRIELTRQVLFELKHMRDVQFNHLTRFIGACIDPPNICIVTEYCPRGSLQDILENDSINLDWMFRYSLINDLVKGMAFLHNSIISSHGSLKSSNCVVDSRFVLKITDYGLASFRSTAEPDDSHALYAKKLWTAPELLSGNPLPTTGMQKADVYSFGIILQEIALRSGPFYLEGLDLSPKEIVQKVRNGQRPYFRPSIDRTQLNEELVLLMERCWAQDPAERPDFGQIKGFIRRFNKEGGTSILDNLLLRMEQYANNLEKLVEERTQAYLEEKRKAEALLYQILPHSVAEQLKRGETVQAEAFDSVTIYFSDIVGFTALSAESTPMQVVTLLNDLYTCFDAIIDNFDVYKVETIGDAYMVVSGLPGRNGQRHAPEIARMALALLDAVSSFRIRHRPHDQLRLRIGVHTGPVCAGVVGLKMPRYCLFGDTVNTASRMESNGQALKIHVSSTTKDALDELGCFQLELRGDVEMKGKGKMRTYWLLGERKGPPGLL
Chain of Catechol O-methyltransferase (Homo sapiens) (P21964 whole entry, looked up): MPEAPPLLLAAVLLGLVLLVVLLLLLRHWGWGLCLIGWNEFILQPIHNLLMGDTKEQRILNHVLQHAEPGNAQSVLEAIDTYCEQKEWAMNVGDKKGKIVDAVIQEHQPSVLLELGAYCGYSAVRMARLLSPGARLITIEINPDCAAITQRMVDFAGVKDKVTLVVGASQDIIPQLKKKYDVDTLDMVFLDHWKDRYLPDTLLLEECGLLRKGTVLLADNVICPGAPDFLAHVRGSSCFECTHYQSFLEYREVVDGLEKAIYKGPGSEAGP
Chain of Metallo-beta-lactamase type 2 (Klebsiella pneumoniae) (C7C422 whole entry, looked up): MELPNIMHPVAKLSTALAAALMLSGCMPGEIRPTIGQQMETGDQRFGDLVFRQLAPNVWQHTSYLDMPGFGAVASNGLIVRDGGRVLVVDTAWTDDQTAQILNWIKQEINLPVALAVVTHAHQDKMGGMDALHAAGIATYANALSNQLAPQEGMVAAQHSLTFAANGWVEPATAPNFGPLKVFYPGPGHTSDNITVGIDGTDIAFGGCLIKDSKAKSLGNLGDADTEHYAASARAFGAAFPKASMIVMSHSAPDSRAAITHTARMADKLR
Chain of Phenylethanolamine N-methyltransferase (Homo sapiens) (P11086 whole entry, looked up): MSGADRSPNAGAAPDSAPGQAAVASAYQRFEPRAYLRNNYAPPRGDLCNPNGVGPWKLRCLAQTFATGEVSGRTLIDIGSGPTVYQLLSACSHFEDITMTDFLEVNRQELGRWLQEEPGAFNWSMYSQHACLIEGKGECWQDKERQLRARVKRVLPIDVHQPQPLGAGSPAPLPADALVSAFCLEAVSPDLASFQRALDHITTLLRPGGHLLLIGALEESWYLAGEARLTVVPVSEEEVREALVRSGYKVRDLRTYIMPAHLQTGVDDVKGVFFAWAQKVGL

Oc1cc2c(c(Cl)c1O)CCNCC2c1ccccc1 (centres undefined)
7.26%: activity [26]
-10.3%: activity [25]
72.9%: activity [23]
2.7%: activity change, negative = inhibition [24]
inactive: outcome [2] | outcome [3] | outcome [4] | Potency [5] | outcome [6] | outcome [7] | outcome [8] | Potency [9] | Potency [10] | Potency [11] | outcome [12] | outcome [13] | Potency [14] | outcome [15] | Potency [17] | outcome [18] | Potency [19] | outcome [20] | Potency [21] | Potency [22] | Potency [27] | Potency [28] | Potency [29]
active: Potency [1] 1.12 µM | Potency [16] 39.8 µM
